PubChem BioAssay (NCATS)
Records with an inconclusive call do not appear. The source made the active and inactive calls. The call rests on the fitted dose curve; in most records, active means well fitted inhibition curve with a large enough effect; inconclusive means small, poorly fitted or top-dose-only effect; inactive means flat fitted curve, though single readings scatter.

Tests used:
ECU = assay: qHTS profiling for inhibitors of Plasmodium falciparum proliferation (AID 504749); settings: P. falciparum in erythrocytes, SYBR Green DNA, 72 h; series mostly up to 28.7 µM
Method in brief: (§1)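 In a 72 h erythrocytic culture (37 C, humidified, 5% CO2) at 2.5% hematocrit and 0.3% starting parasitemia, compounds were tested; SYBR Green I in detergent lysis buffer stained parasite DNA overnight.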

FAB9 = assay: as above; settings: P. falciparum in erythrocytes, SYBR Green DNA, 72 h; series mostly up to 28.7 µM
Method in brief: as §1

GB4 = assay: as above; settings: P. falciparum in erythrocytes, SYBR Green DNA, 72 h; series mostly up to 28.7 µM
Method in brief: as §1

HB3 = assay: as above; settings: P. falciparum in erythrocytes, SYBR Green DNA, 72 h; series mostly up to 28.7 µM
Method in brief: as §1

ICS = assay: as above; settings: P. falciparum in erythrocytes, SYBR Green DNA, 72 h; series mostly up to 28.7 µM
Method in brief: as §1

JCK = assay: as above; settings: P. falciparum in erythrocytes, SYBR Green DNA, 72 h; series mostly up to 28.7 µM
Method in brief: as §1

N140 = assay: as above; settings: P. falciparum in erythrocytes, SYBR Green DNA, 72 h; series mostly up to 28.7 µM
Method in brief: as §1

P93_24 = assay: as above; settings: P. falciparum in erythrocytes, SYBR Green DNA, 72 h; series mostly up to 28.7 µM
Method in brief: as §1

P94_40 = assay: as above; settings: P. falciparum in erythrocytes, SYBR Green DNA, 72 h; series mostly up to 28.7 µM
Method in brief: as §1

PAD = assay: as above; settings: P. falciparum in erythrocytes, SYBR Green DNA, 72 h; series mostly up to 28.7 µM
Method in brief: as §1

PC15 = assay: as above; settings: P. falciparum in erythrocytes, SYBR Green DNA, 72 h; series mostly up to 28.7 µM
Method in brief: as §1

PC26 = assay: as above; settings: P. falciparum in erythrocytes, SYBR Green DNA, 72 h; series mostly up to 28.7 µM
Method in brief: as §1

PC49 = assay: as above; settings: P. falciparum in erythrocytes, SYBR Green DNA, 72 h; series mostly up to 28.7 µM
Method in brief: as §1

SC27B = assay: as above; settings: P. falciparum in erythrocytes, SYBR Green DNA, 72 h; series mostly up to 28.7 µM
Method in brief: as §1

TAB109 = assay: as above; settings: P. falciparum in erythrocytes, SYBR Green DNA, 72 h; series mostly up to 28.7 µM
Method in brief: as §1

TAB113 = assay: as above; settings: P. falciparum in erythrocytes, SYBR Green DNA, 72 h; series mostly up to 28.7 µM
Method in brief: as §1

TAB165 = assay: as above; settings: P. falciparum in erythrocytes, SYBR Green DNA, 72 h; series mostly up to 28.7 µM
Method in brief: as §1

W2 = assay: as above; settings: P. falciparum in erythrocytes, SYBR Green DNA, 72 h; series mostly up to 28.7 µM
Method in brief: as §1

CRL-7250 = normal cell line; assay: Cytotoxic Profiling of Annotated Libraries Using Quantitative High-Throughput Screening (AID 1296008); settings: Five cell lines viability, CellTiter-Glo ATP luminescence, 48-72 h; stronger effect = lower value; on max response: on the % scale 0 is the no-effect control and ±100 the full control effect
Method in brief: (§2)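 Cytotoxicity was measured as CellTiter-Glo ATP luminescence, read after 10 min at room temperature. Compound treatment of the cells lasted 48 or 72 hr at 37 degrees Celsius in a qHTS format.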

HEK293 = assay: as above; settings: Five cell lines viability, CellTiter-Glo ATP luminescence, 48-72 h; max response: stronger effect = lower value
Method in brief: as §2
Further: nearly all actives have a fitted effect of over 60% in size.
Potency means the concentration at half of the fitted maximal effect.

O=[n+]1ccn([O-])c2ccccc21
inactive: Potency (ECU) | Potency (FAB9) | Potency (GB4) | Potency (HB3) | Potency (ICS) | Potency (JCK) | Potency (N140) | Potency (P93_24) | Potency (P94_40) | Potency (PAD) | Potency (PC15) | Potency (PC26) | Potency (PC49) | Potency (SC27B) | Potency (TAB109) | Potency (TAB113) | Potency (TAB165)

F[Si-2](F)(F)(F)(F)F
inactive: Potency (ECU) | Potency (FAB9) | Potency (GB4) | Potency (HB3) | Potency (ICS) | Potency (JCK) | Potency (N140) | Potency (P93_24) | Potency (P94_40) | Potency (PAD) | Potency (PC15) | Potency (PC26) | Potency (PC49) | Potency (SC27B) | Potency (TAB109) | Potency (TAB113) | Potency (TAB165)

O=C1c2ccccc2C(=O)c2c1ccc(O)c2O
inactive: Potency (ECU) | Potency (FAB9) | Potency (GB4) | Potency (HB3) | Potency (ICS) | Potency (JCK) | Potency (N140) | Potency (P93_24) | Potency (P94_40) | Potency (PAD) | Potency (PC15) | Potency (PC26) | Potency (PC49) | Potency (SC27B) | Potency (TAB109) | Potency (TAB113) | Potency (TAB165) | Potency (W2) | max response (CRL-7250) -3.43%

CC/C=C\C/C=C\C/C=C\C/C=C\C/C=C\CCCC(=O)O
inactive: Potency (ECU) | Potency (FAB9) | Potency (GB4) | Potency (HB3) | Potency (ICS) | Potency (JCK) | Potency (N140) | Potency (P93_24) | Potency (P94_40) | Potency (PAD) | Potency (PC15) | Potency (PC26) | Potency (PC49) | Potency (SC27B) | Potency (TAB109) | Potency (TAB113) | Potency (TAB165)

CCCCCCCCCCCC(=O)N(CCO)CCO
inactive: Potency (ECU) | Potency (FAB9) | Potency (GB4) | Potency (HB3) | Potency (ICS) | Potency (JCK) | Potency (N140) | Potency (P93_24) | Potency (P94_40) | Potency (PAD) | Potency (PC15) | Potency (PC26) | Potency (PC49) | Potency (SC27B) | Potency (TAB109) | Potency (TAB113) | Potency (TAB165) | Potency (W2)

Nc1ccc(N=Nc2ccccc2)c(N)n1
active: Potency (GB4) 13.5 µM
inactive: Potency (HB3) | Potency (ICS) | Potency (JCK) | Potency (P93_24) | Potency (P94_40) | Potency (PAD) | Potency (PC15) | Potency (PC26) | Potency (PC49) | Potency (SC27B) | Potency (TAB113) | Potency (TAB165) | Potency (W2) | outcome (CRL-7250) | max response (HEK293) 4.3%

CC(=O)Nc1ccc(NC(=S)NC(=O)c2ccc(C(C)(C)C)cc2)cc1
inactive: Potency (ECU) | Potency (FAB9) | Potency (GB4) | Potency (HB3) | Potency (JCK) | Potency (N140) | Potency (P93_24) | Potency (P94_40) | Potency (PAD) | Potency (PC26) | Potency (PC49) | Potency (SC27B) | Potency (TAB113)
active: Potency (ICS) 12.6 µM | Potency (W2) 7.57 µM | Potency (HEK293) 0.651 µM

COC(=O)[C@@H](N)CS
inactive: Potency (ECU) | Potency (FAB9) | Potency (GB4) | Potency (HB3) | Potency (ICS) | Potency (JCK) | Potency (N140) | Potency (P93_24) | Potency (P94_40) | Potency (PAD) | Potency (PC15) | Potency (PC26) | Potency (PC49) | Potency (SC27B) | Potency (TAB109) | Potency (TAB113) | Potency (TAB165)

O=C(OCc1ccccc1)c1ccc(O)cc1
inactive: Potency (ECU) | Potency (FAB9) | Potency (GB4) | Potency (HB3) | Potency (ICS) | Potency (JCK) | Potency (N140) | Potency (P93_24) | Potency (P94_40) | Potency (PAD) | Potency (PC15) | Potency (PC26) | Potency (PC49) | Potency (SC27B) | Potency (TAB109) | Potency (TAB113) | Potency (TAB165) | Potency (W2) | max response (CRL-7250) -9.5% | outcome (HEK293)

Oc1ccc(/C=C/c2cc(O)cc(O)c2)cc1
inactive: max response (CRL-7250) -2.32% | max response (HEK293) -3.47%

O=P(O)(O)OP(=O)(O)OP(=O)(O)O
inactive: Potency (ECU) | Potency (FAB9) | Potency (GB4) | Potency (HB3) | Potency (ICS) | Potency (JCK) | Potency (N140) | Potency (P93_24) | Potency (P94_40) | Potency (PAD) | Potency (PC15) | Potency (PC26) | Potency (PC49) | Potency (SC27B) | Potency (TAB109) | Potency (TAB113) | Potency (TAB165)

COC(=O)c1ccccc1O
inactive: Potency (ECU) | Potency (FAB9) | Potency (GB4) | Potency (HB3) | Potency (ICS) | Potency (JCK) | Potency (N140) | Potency (P93_24) | Potency (P94_40) | Potency (PAD) | Potency (PC15) | Potency (PC26) | Potency (PC49) | Potency (SC27B) | Potency (TAB109) | Potency (TAB113) | Potency (TAB165)

CC(=O)Oc1cccc2c1C(=O)c1c(OC(C)=O)cc(C(=O)O)cc1C2=O
inactive: Potency (ECU) | Potency (FAB9) | Potency (GB4) | Potency (HB3) | Potency (ICS) | Potency (JCK) | Potency (P93_24) | Potency (P94_40) | Potency (PAD) | Potency (PC15) | Potency (PC26) | Potency (PC49) | Potency (SC27B) | Potency (TAB109) | Potency (TAB113) | Potency (TAB165) | Potency (W2) | max response (CRL-7250) -18.7%

CCCCCCCCCCCCCCCCCC[N+](C)(C)CCC[Si](OC)(OC)OC
inactive: Potency (ECU) | Potency (FAB9) | Potency (GB4) | Potency (HB3) | Potency (ICS) | Potency (JCK) | Potency (N140) | Potency (P93_24) | Potency (P94_40) | Potency (PAD) | Potency (PC15) | Potency (PC26) | Potency (PC49) | Potency (SC27B) | Potency (TAB109) | Potency (TAB113) | Potency (TAB165)

O=C(O)Cc1cc(I)c(Oc2ccc(O)c(I)c2)c(I)c1
inactive: Potency (ECU) | Potency (FAB9) | Potency (GB4) | Potency (HB3) | Potency (ICS) | Potency (JCK) | Potency (N140) | Potency (P93_24) | Potency (P94_40) | Potency (PAD) | Potency (PC15) | Potency (PC26) | Potency (PC49) | Potency (SC27B) | Potency (TAB109) | Potency (TAB113) | Potency (TAB165) | Potency (W2) | outcome (CRL-7250)

O=C(O)c1ccc(NC(=O)[C@H](Cc2ccc(O)cc2)NC(=O)c2ccccc2)cc1
inactive: Potency (ECU) | Potency (FAB9) | Potency (GB4) | Potency (HB3) | Potency (ICS) | Potency (JCK) | Potency (N140) | Potency (P93_24) | Potency (P94_40) | Potency (PAD) | Potency (PC15) | Potency (PC26) | Potency (PC49) | Potency (SC27B) | Potency (TAB109) | Potency (TAB113) | Potency (TAB165)
